# aSyn 5UTR act: Activators working through SNCA 5'UTR binding (MLPCN) | alpha-synuclein 5'UTR reporter, activators screen | activity score, % (tested at 7.5 µM), hits read low | 300,000 compounds, 7.1% hits | AID 1814; in the data active = activity score below about -60%
# Active calls of the source: *. Only a sample is shown.
SMILES,aSyn 5UTR act
CCN(CC)c1ccc(NC(=O)c2ccccc2F)cc1,-411*
O=C(/C(N=Nc1cccc(C(F)(F)F)c1)=C(/O)c1cccs1)C(F)(F)F,-62*
COc1ccc(N=CC2=C(O)c3ccccc3C2=O)c(OC)c1,63
C/C(=N\NC(=O)CSc1nc(C)[nH]c1[N+](=O)[O-])c1ccc(F)cc1,-109*
CC(/C=N/NC(=O)CSc1ccccn1)=C\c1ccc(C(C)C)cc1,-254*
Cc1cc(C(=O)COC(=O)c2ccc(O)cc2)c(C)n1Cc1ccco1,-140*
Cc1ccc(/C=N/n2c(C)nc3ccccc3c2=O)s1,-90*
COc1cccc(NC(=O)Nc2cc(C)ccc2F)c1,-73*
O=C(Nc1ccccc1)Nc1ccc(Cl)nc1Cl,-93*
CCOc1ccc(C(=O)NC(Cc2ccccc2)C(=O)OC)cc1 (centres undefined),-104*
CCc1ccc2[nH]c(=O)c(CN(Cc3ccccc3OC)C(=O)Nc3ccccc3OC)cc2c1,-72*
Cc1cc(NC(=O)NC(=O)c2ccccc2F)no1,-109*
Cc1cc(Cl)c2oc(C(=O)N(C)Cc3ccon3)c(C)c2c1,-104*
Cc1cccc(C(=O)n2c(=S)nc3ccccn32)c1,-102*
COc1cc2cc(C#N)c(SCC(=O)N3CCOCC3)nc2cc1OC,-74*
Cc1cc(NC(=O)/C=C/c2ccccc2Cl)n(-c2nc3ccccc3[nH]2)n1,-111*
Cc1ccc(C(=O)/C=C/c2ccccc2[N+](=O)[O-])cc1,-173*
CC(C)c1nnc(NC(=O)c2nc(S(=O)(=O)Cc3ccccc3F)ncc2Cl)s1,-72*
Cc1ccc(C2=NN=C(NC(=O)CSc3nnc4c5ccccc5n(C)c4n3)SC2)cc1,-99*
CCOc1ccc2nc(NS(=O)(=O)Cc3ccccc3)sc2c1,-66*
CCOc1cccc(/C=N/Nc2ccc(S(=O)(=O)N(CC)CC)cn2)c1O,88
O=c1c(-c2ccccc2)c[nH]n1-c1cccc([N+](=O)[O-])c1,-87*
COc1cccc(NC(=O)c2ccnc(N3CCC(C(=O)NCc4ccccc4OC)CC3)c2)c1,-95*
Cc1ccc(NC(=O)NCC2CC2(Cl)Cl)cc1 (centres undefined),-165*
COc1ccccc1C1=NOC(C)(c2sc(-c3ccc(Cl)cc3)nc2C)C1 (centres undefined),-70*
SMILES,aSyn 5UTR act
N/C(=N\OC(=O)c1ccccc1Cl)c1ccncc1,-107*
Oc1ccc(/C=N/Nc2ccc(Cl)nn2)cc1O,-134*
COc1cccc2cc(-c3cn4ccc(C)cc4n3)c(=O)oc12,-88*
O=C(Cn1nnc2ccccc2c1=O)NC1CCCCC1,-68*
O=C(c1cc2cc(Br)ccc2o1)N1CCOCC1,-85*
O=C(N/N=C/c1ccc(Cl)cc1)Nc1ccccc1,-170*
O=C(Nc1ccc2nn(-c3ccccc3)nc2c1)c1cccs1,-178*
CCN(c1ccccc1)S(=O)(=O)c1ccc(Oc2ccc(-n3ccnc3)cc2)nc1,103
CN(CCCC1CCCC1)C(=O)CCc1nnc(-c2ccccc2)o1,-139*
O=C(c1cccs1)N1N=C(c2ccc(O)cc2)CC1c1ccccc1 (centres undefined),-72*
CC1(C)CC(=O)c2cnc(N3CCc4ccccc43)nc2C1,-118*
Cc1ccc(-c2nc3ccccc3s2)cc1NC(=S)NC(=O)c1cccc2ccccc12,-97*
Cc1ccccc1NC(=O)c1cnc2ccccn2c1=O,62
Cc1oc(-c2ccc(Cl)cc2)cc1C(=O)O,-83*
Cc1ccc(-n2ncc3c(NCc4ccccc4)ncnc32)cc1,-189*
COc1cc(/C=C2/C(=N)N3C(c4ccccc4)=CSC3=NC2=O)ccc1OCC(=O)O,-68*
Cc1ccc2c(C)c(C(=O)N(C)C(C)c3ccon3)oc2c1C (centres undefined),-149*
CCN1CCN(C(=O)c2cc3ccc(OC)cc3[nH]2)CC1,-135*
NS(=O)(=O)c1ccc(Sc2nc3ccccc3s2)c([N+](=O)[O-])c1,67
COc1cc2c(cc1NC(=O)COC(=O)Cn1cnc3ccccc31)oc1ccccc12,-76*
O=C(Nc1ccccc1)c1cnc2n(c1=O)CCS2,-100*
C/C(=N\N=c1/sc2ccccc2n1C)c1ccccn1,-122*
COC(=O)c1ccc(N2CCCCC2)c(N)c1,-92*
Fc1cccc(F)c1CSc1nc2ccccc2[nH]1,-127*
COC(=O)Cc1[nH]n(-c2ccccc2)c(=O)c1C(C)=Nc1ccccc1,-71*
SMILES,aSyn 5UTR act
O=C(Nc1ccc(-c2nc3ccccc3[nH]2)cc1)c1ccco1,-133*
CCN1CCN(C(=O)/C=C/c2c(F)cccc2Cl)CC1,-90*
[O-][n+]1c2c(nc3c1-c1ccccc1C3O)CCCC2 (centres undefined),-77*
Cc1cc(C)c2c(N)c(C(=O)Nc3ccc(C)c(C)c3)sc2n1,-63*
O=C(Cc1ccccc1F)Nc1ccc2c(c1)CCC2,-169*
CS(=O)(=O)Nc1cccc(C2=NN(S(C)(=O)=O)C(c3ccc4c(c3)OCO4)C2)c1 (centres undefined),-86*
O=C(CCc1ccccc1)Nc1cccnc1Cl,-64*
COc1cc(N2Cc3ccccc3C2)ccc1C=O,-151*
CSc1ncccc1C(=O)OCc1ccccc1F,-62*
Cc1csc(SCC(=O)Nc2ccc3c(c2)OCCO3)n1,-67*
O=C(OCC(=O)N1CCOCC1)c1ccccc1Cc1ccccc1,-183*
O=c1cccc2c1c1cc[nH]c3ccc(=O)n2c31,79
CCc1ccc(O)c(N=Cc2ccccc2O)c1,-70*
O=C(O)c1ccccc1C(=O)Nc1ccccc1NC(=O)c1ccccc1C(=O)O,-126*
CCn1c(-c2ccc(N(C)C)cc2)nc2ccccc21,-97*
Cn1c(/C=C/c2cccc(Br)c2)nc2ccccc2c1=O,-178*
Cc1cccc(NC(=O)c2cc(-c3c(C)cc(C)cc3O)n[nH]2)c1,-123*
Cc1ccc(C(=O)N/N=C2\SCC(=O)N2c2cc(C)ccc2C)cc1,-94*
c1ccc(COc2ccc(OCCOCCn3cncn3)cc2)cc1,-117*
Cc1ccc(CNC(=O)NCc2ccccc2)cc1,-63*
O=C(/C=C/c1ccc(O)cc1)c1ccccc1,-118*
COc1cc2oc3ccccc3c(=O)c2cc1OC,-120*
CCc1nonc1NC(=O)c1oc2ccccc2c1C,-75*
Brc1ccc(-c2nc(-c3ccncc3)no2)o1,-188*
CCN1C(=O)/C(=C/N2CCc3ccccc3C2)SC1=S,-108*
SMILES,aSyn 5UTR act
CC(C)CC(=O)Nc1ccc(-c2cn3cccnc3n2)cc1,-80*
COc1cccc(Cn2c(NCc3cccnc3)nc3c2c(=O)n(C)c(=O)n3C)c1,71
O=C(CNC(=O)c1ccccc1F)N/N=C/c1cccs1,-94*
Cc1cccc(C)c1Nc1nnc(SCc2nc3ccccc3s2)s1,-85*
Cc1ccc(NCC(=O)c2ccc([N+](=O)[O-])cc2)cc1,-115*
CCCCOc1ccc(-c2nc(SCC(N)=O)n[nH]2)cc1,-114*
CN(c1ccc(O)cc1)S(=O)(=O)c1ccc2ccccc2c1,-111*
COc1cc(NC(=O)C/C(C)=N/NC(=O)c2ccccn2)c(OC)cc1Cl,-80*
O=C(CN1C(=O)C2C3C=CC(C4CC34)C2C1=O)Nc1cnc2ccccc2c1 (centres undefined),-83*
CCn1c(/C=C\c2ccccc2C)nc2ccccc2c1=O,-63*
Cc1nc2ccc(NC(=O)C3COc4ccccc4O3)cc2s1 (centres undefined),-141*
O=C1c2ccccc2C(=O)N1CCOc1cccc(Br)c1,-71*
CCOC(=O)COc1ccccc1C1Nc2ccccc2C(=O)N1c1cccc(Cl)c1 (centres undefined),-107*
COc1ccccc1NC(=O)c1cc2ccccc2o/c1=N\O,-129*
COc1cccc(OCc2cc(C(=O)N3CCN(c4ccccc4OC)CC3)no2)c1,-139*
O=C(OCc1ccc(C(=O)c2ccccc2)cc1)c1cccc(-c2nnc(-c3ccccc3)o2)c1,-80*
COc1cc2cc(-c3ccc(OC)c(OC)c3C)nc(N)c2cc1OC,96

# Screens (PubChem BioAssay)
